# Bioassay records: PubChem BioAssay, several laboratories
# An excerpt weighted towards active compounds, which were near 1.8% of everything screened.
# iPSC survival up = enhancers of single-cell hiPSC survival, primary screen, ATPlite luminescence; 100% = ROCK inhibitor wells, 0% = DMSO; survival enhancement, % at 20 µM; 0.044% of 360,000 active; AID 602274, 2012; in the data active means survival enhancement above about 18%;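 further: cells exposed to compounds for 16 hours before the ATP read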
# CendR NRP1 mod = modulators of CendR peptide binding to NRP-1, primary screen, biochemical, fluorescence polarization, uHTS; FAM-RPARPAR peptide binding to NRP-1; 0.85% of 360,000 active; AID 602438, 2012; Neuropilin-1 (Homo sapiens), O14786; inhibition, % at 25 µM;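 active means inhibition or corrected inhibition above about 18%, plus a signal ratio from 0.5 to 1.5, limit read from the data, passing the limit was not always enough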
# Target sequence (O14786 whole entry, looked up): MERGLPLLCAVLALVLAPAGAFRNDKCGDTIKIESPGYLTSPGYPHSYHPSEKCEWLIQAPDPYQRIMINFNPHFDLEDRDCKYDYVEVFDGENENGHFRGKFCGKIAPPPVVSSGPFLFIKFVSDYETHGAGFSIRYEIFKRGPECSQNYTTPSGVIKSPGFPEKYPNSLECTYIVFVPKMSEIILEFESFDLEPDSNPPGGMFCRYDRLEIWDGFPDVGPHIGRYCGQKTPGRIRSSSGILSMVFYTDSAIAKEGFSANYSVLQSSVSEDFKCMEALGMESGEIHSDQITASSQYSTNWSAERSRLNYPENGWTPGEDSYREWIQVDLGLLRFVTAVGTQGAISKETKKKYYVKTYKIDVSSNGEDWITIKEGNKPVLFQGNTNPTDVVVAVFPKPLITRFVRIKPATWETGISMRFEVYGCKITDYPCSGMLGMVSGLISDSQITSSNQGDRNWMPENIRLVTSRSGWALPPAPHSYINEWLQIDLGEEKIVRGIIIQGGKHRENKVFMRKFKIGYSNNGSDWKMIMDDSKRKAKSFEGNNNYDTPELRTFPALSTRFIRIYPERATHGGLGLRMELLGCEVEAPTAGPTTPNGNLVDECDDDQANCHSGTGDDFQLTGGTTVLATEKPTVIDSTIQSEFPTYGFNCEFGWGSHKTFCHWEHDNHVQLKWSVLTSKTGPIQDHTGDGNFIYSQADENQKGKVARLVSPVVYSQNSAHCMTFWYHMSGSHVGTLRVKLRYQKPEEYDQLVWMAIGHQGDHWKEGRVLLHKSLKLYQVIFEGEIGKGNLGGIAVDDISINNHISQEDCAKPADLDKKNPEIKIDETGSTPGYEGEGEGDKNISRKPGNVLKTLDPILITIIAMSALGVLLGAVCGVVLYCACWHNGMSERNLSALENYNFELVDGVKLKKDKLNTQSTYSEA
# ABCB6 inh MLPCN = ABCB6 transporter inhibitors, primary screen, K562-ABCB6 cells, flow cytometry, MLPCN library; ATP-binding cassette sub-family B member 6 (Homo sapiens), Q9NP58; K562-ABCB6 porphyrin accumulation, 1 h; active compounds read low; fluorescence ratio to DMSO, % at 10 µM; 0.19% of 360,000 active; AID 602162, 2011;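 active means fluorescence ratio to DMSO below 75%, the collection mean minus 3 SD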;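 further: signal is porphyrin accumulated inside mitochondria; 100% equals median channel fluorescence of DMSO control wells; lower ratio means ABCB6 inhibition with less porphyrin fluorescence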
# GSIS activator = GLuc luminescence reporter in INS-1E cells, primary screen for activators of glucose-dependent secretion of insulin; INS-1E GLuc reporter insulin secretion, 2-3 h; activation, % at 16.6 µM; 0.61% of 370,000 active; AID 743287, 2014;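 active means lowest replicate activation of at least 40%, so every replicate reaches that level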;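 further: 0% = median of neutral control wells and 100% = median of IBMX positive control wells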
# ARNT TACC3 PPI = disruptors of ARNT/TACC3 protein interaction, primary screen, biochemical, AlphaScreen, single concentration; AlphaScreen His-ARNT PAS-B/GST-TACC3 binding, luminescence; TACC3 fragment carries E629A point mutation; inhibition, % at 9.99 µM; 0.66% of 390,000 active; Transforming acidic coiled-coil-containing protein 3 (Homo sapiens), Q9Y6A5;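 active means mean inhibition of replicates at least 50% and at least half of replicates each reaching 50%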;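 further: 0% = complete ARNT plus TACC3 wells and 100% = ARNT alone without TACC3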
# * marks the source's active call; other numbers are inactive results; · = no result shown.
SMILES,iPSC survival up,CendR NRP1 mod,ABCB6 inh MLPCN,GSIS activator,ARNT TACC3 PPI
Cc1cc(=S)nc(-c2ccccn2)[nH]1,0,5,89,·,59*
O=C1C=CC(=O)N1c1ccccc1N1C(=O)C=CC1=O,-3,-4,98,·,-2
O=C(O)CCN1C(=O)c2ccc(NC(=O)c3ccco3)cc2C1=O,2,21*,94,22,-3
C[C@H](CO)N1C[C@H](C)[C@H](CN(C)C(=O)Nc2ccc(F)cc2)OCCCC[C@H](C)Oc2ccc(NC(=O)NC3CCCCC3)cc2C1=O,·,·,·,-11,1
CCS(=O)(=O)N1CC(=O)N2[C@H](C1)[C@@H](c1ccc(C#CCC(C)C)cc1)[C@@H]2CO,·,·,·,-3,·
Cc1occc1C(=O)N1N=C(C2CC2)CC1(O)C(F)(F)F (stereo not given),0,34*,97,11,-11
C[C@H]1CN([C@@H](C)CO)C(=O)c2cc(-c3ccc(C#N)cc3)cnc2O[C@H]1CN(C)C(=O)Nc1ccc(C(F)(F)F)cc1,·,·,·,-28,0
O=C(C1CCCCC1)N1CCC(c2nc3c(nnn3Cc3ccccc3Cl)c(=O)[nH]2)CC1,-1,-1,100,-13,-13
O=C(Nc1cc(-c2ccccc2)[nH]n1)c1ccccc1,-1,25*,99,·,-24
CO[C@@H]1CN(C)C(=O)c2cc(NC(=O)CC(F)(F)F)ccc2OC[C@H](C)N(C(=O)c2ccccc2F)C[C@H]1C,·,·,·,9,·
O=S(=O)(NCc1ccccc1)c1ccc(S(=O)(=O)N2CCCCC2)cc1,1,-7,99,49*,-4
COc1cc(/C=C/C(=O)OCC(=O)NC(=O)C2COc3ccccc3O2)ccc1OC(F)F (stereo not given),2,18,98,45*,-4
O=C(COC(=O)c1ccc(N2CCCC2=O)cc1)c1ccccc1,0,28*,97,4,15
Cc1ccsc1CN(C(=O)c1ccccc1)C1CCS(=O)(=O)C1 (stereo not given),2,22*,100,18,-1
COc1ccc(N2CCN(C(=O)c3ccc(NC(=O)C4=CSCCO4)cc3)CC2)cc1,0,36*,99,·,8
O=C1C2=C(NC(=S)NC2c2ccc(Cl)cc2)NC(c2ccc(Cl)cc2)N1c1ccc(Cl)cc1 (stereo not given),2,-4,96,·,9
NC(=O)N/N=C\c1cc(Br)ccc1O,0,4,95,1,11
C=CCn1c(Cc2csc(N)n2)nnc1SCC(=O)OCC,-2,10,109,0,46*
C[C@@H]1CCCCO[C@H](CN(C)C(=O)C2CCCCC2)[C@H](C)CN([C@@H](C)CO)C(=O)c2cc(NS(C)(=O)=O)ccc2O1,·,·,·,-5,1
Cc1ccc2[nH]c3c(c2c1)CCCC3=O,-1,-4,110,17,-2
O=C(CSc1cccc2cccnc12)Nc1cc(C(=O)O)cc(C(=O)O)c1,1,-11,99,-11,68*
N#CCSc1nc2cc(C(=O)N3CCC(C(N)=O)CC3)ccc2c2nc3ccccc3n12,0,10,96,·,47*
COc1ccc(S(=O)(=O)n2nc(-c3cc(OC)c(OC)c(OC)c3)cc2N)cc1OC,0,-7,105,2,-1
N#CC1=C(N)Oc2n[nH]c(-c3ccc(F)cc3)c2C1c1cccnc1 (stereo not given),-2,7,96,56*,0
Cc1cc2cc(CNC(=O)c3ccc(S(=O)(=O)N4CCCCC4)cc3)ccc2n1C,2,14,103,·,-9
c1ccc(CSC2=NNC(c3ccccn3)S2)cc1 (stereo not given),-1,-6,91,0,11
NC(=O)c1ccc(Nc2nc(C(N)c3ccccc3Cl)cs2)cc1 (stereo not given),28*,5,97,14,·
O=C(NCc1ccc2c(c1)OCO2)c1nn(-c2ccccc2)c(=O)c2ccccc12,-2,-3,65*,·,7
COc1ccc(C(=O)c2ccc(OC)c(OC)c2)cc1,0,-4,106,56*,12
[N-]=[N+]=NCc1ccccc1C[C@]1(C(=O)N2CCCCC2)N=C(c2ccc(OCCCO)cc2)O[C@H]1c1ccccc1,·,·,·,·,20
